The record followed here is PubChem BioAssay AID1851 (National Center for Advancing Translational Sciences (NCATS), 2009).

Structures are written as SMILES. The whole screen tested about 16,000 compounds, of which about 4,000 (25%) were called active. Roughly 26% stayed inconclusive and do not appear here. These entries were drawn from the full list. Values without a mark were called inactive. The call rests on the fitted dose curve; in most records, active means well fitted curve in the direction sought with a large enough effect; inconclusive means small, poorly fitted or top-dose-only effect, or effect the other way; inactive means no such curve, though single readings can be large or run the other way.
On the % scale 0 is the no-effect control and ±100 the full control effect.

The target of the experiment is Cytochrome P450 2C9 (Homo sapiens) (UniProt P11712). Put plainly: Cytochrome panel assay with activity outcomes. The settings on record: recombinant CYP, pro-luciferin dealkylation, luminescence, p450-cyp2c9; series mostly up to 57.1 µM.
Chain of Cytochrome P450 2C9 (Homo sapiens) (P11712 whole entry, looked up): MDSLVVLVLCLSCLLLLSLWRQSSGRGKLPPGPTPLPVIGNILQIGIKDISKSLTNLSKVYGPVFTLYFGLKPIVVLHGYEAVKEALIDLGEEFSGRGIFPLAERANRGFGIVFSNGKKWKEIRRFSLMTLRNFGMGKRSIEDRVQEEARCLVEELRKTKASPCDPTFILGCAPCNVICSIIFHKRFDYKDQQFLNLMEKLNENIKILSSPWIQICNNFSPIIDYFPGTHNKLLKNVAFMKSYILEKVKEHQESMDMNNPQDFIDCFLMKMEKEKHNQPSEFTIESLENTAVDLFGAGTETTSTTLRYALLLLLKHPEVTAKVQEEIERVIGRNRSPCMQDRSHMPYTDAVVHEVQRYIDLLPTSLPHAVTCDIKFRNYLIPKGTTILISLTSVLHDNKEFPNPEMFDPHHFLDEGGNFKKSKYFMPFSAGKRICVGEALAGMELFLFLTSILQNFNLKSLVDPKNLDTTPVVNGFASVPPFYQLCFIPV
A word on the AC50: it is the concentration at which the activity in the assay is half-maximal. As to `CC(C)(C)NS(=O)(=O)c1ccc(NS(=O)(=O)c2ccc(F)cc2)cc1`, the AC50 was 200 nM (active).

For `CSc1nc(O)c(Cc2ccccc2)c(=O)[nH]1`, the AC50 entry is “inactive”.

For the molecule `CN(Cc1ccco1)c1nc(-c2ccoc2)nc2ccccc12`, the activity, negative = inhibition was -3.83% [at 2.29 µM]. As to `c1ccc(CNc2ccnc(-c3cccnc3)n2)cc1`, the activity, negative = inhibition is -12.1% [at 2.29 µM]. Turning to `Cc1cnc(CNc2cc(-c3ccccc3C)ncn2)cn1`, the activity, negative = inhibition was -11.2% [at 2.29 µM]. As to `CCOc1cccc(/C(O)=C2/C(=O)C(=O)N(Cc3cccnc3)C2c2ccco2)c1` (configuration not stated), the AC50 was 1580 nM (active). As to `Cn1c[n+](C)cc1/C=N/O`, the AC50 entry was “inactive”. As for `CC(C)(C)c1ccccc1OCCN1CCCC1`, the AC50 result is “inactive”. Same read-out and setting: the result for `COc1ccc(Cl)cc1C(=O)Nn1cnc2ccccc2c1=O` reads “inactive”. Consider `CCCCN(C)CCCNC(=O)CCn1nc(-c2ccccc2)ccc1=O`, for which the AC50 entry is “inactive”. As for `CC[C@@H]1CC(=O)N(SC[C@H](N)C(=O)O)C1=O`, the activity, negative = inhibition is 10.2% [at 11.4 µM].

For `O=C(CN1C(=O)c2ccccc2C1=O)NC1(C(=O)O)CCCC1`, the activity, negative = inhibition is 4.07% [at 11.4 µM].

As for `CCOC(=O)Cc1csc(NC(=O)c2ccc(Cl)nc2)n1`, the AC50 is 11200 nM (active).

On to `Cc1cn([C@H]2C[C@H](O)[C@@H](COC(N)=O)O2)c(=O)[nH]c1=O`, for which the activity, negative = inhibition was 18.3% [at 11.4 µM]. Consider `O=C(NCC1CCCO1)C(c1cccnc1)N(C(=O)Cc1cccs1)c1cccnc1` (configuration not stated), for which the AC50 result was “inactive”. Still for that read-out and setting: the result for `NC(=O)OC[C@H](O)COc1ccc(Cl)cc1` reads “inactive”. For `CC(=O)N1CCC2(CCN(Cc3nccs3)CC2)CC1`, the AC50 entry was “inactive”. Turning to `C/C(CCN1CCCCc2nc(C)c(C)cc21)=N\O[C@@H](C)CN1CCCCc2nc(C)c(C)cc21`, the activity, negative = inhibition is 7.62% [at 11.4 µM]. Consider `Cc1c(Cl)cccc1NC(=O)c1ccc(-n2ccnc2)nc1`, for which the AC50 was 79.4 nM (active). Regarding `Cc1cc(C)nc(NS(=O)(=O)c2ccc(N)cc2)n1`, the activity, negative = inhibition is 22.1% [at 25.6 µM]. `COc1cccc(/C(O)=C2/C(=O)C(=O)N(Cc3cccnc3)C2c2ccco2)c1` (configuration not stated): the AC50 is 398 nM (active). Take `O=C1c2ccccc2-c2ccc(NC(=O)[C@H]3CCCC[C@@H]3C(=O)O)cc21`: the activity, negative = inhibition was -10.8% [at 11.4 µM]. Regarding `COc1cc(Br)c(C(C)NC(=O)c2cccc(Br)c2)cc1OC` (configuration not stated), the AC50 is 2820 nM (active). The same measure, in the same setting: the result for `COc1ccc(C(=O)NC(C)c2cc(OC)c(OC)cc2Br)cc1` (configuration not stated) reads 12600 nM (active); that for `Cn1c(=O)c2c3c(sc2n2cnnc12)CCC3`, “inactive”. As to `Cc1cnc(CNc2nc(-c3ccc(N(C)C)cc3)nc3ccccc23)cn1`, the activity, negative = inhibition was -14.7% [at 2.29 µM]. In the case of `COc1ccc(-c2nc3cnc(N(C)C)nc3n(CCc3ccccc3)c2=O)cc1`, the AC50 entry is “inactive”. In the case of `CCN1CCCC1Cn1cnc2c([nH]c3ccc(C)cc32)c1=O` (configuration not stated), the AC50 entry was “inactive”. `Cc1cc([N+](=O)[O-])ccc1-c1ccc(C2Nc3ccccc3C(=O)N2O)o1` (configuration not stated): the AC50 was 2820 nM (active). For the molecule `Cc1cccc(CNc2nc(-c3ccoc3)nc3ccccc23)c1`, the activity, negative = inhibition is -6.69% [at 2.29 µM]. As for `COc1cnc(NS(=O)(=O)c2ccc(N)cc2)nc1`, the activity, negative = inhibition was -9.19% [at 25.6 µM].

As for `O=C1C2C3C=CC(C3)C2C(=O)N1c1ncn[nH]1` (configuration not stated), the AC50 entry was “inactive”.

`O=c1cnc2cnc(N3CCNCC3)nc2n1Cc1cccs1`: the AC50 result is “inactive”.

Consider `CC(C)(Oc1ccc(Cl)cc1)C(=O)Nc1ccncc1`, for which the AC50 is 501 nM (active). Take `COc1ccc(S(=O)(=O)Nc2ccc(F)cc2)c(C)c1C`: the AC50 was 8910 nM (active). In the case of `CCOc1ccc(-n2c(SCC(=O)Nc3ccc4c(c3)OCCO4)nc3c(c2=O)SCC3)cc1`, the AC50 was 2820 nM (active).

For `CC(C)=CCC/C(C)=C/CO/N=C1/C[C@@H](O)[C@@H](O)[C@@H]2[C@@H]3C(=O)N(Cc4ccc5c(c4)OCO5)C(=O)[C@H]3CC[C@@H]12`, the activity, negative = inhibition was -23.6% [at 11.4 µM].

`COC(=O)N1CCC2(CCN(Cc3nccs3)CC2)CC1`: the AC50 entry was “inactive”. In the case of `Cn1cc(-c2nc3cnc(N4CCOCC4)nc3n(C3CC3)c2=O)c2ccccc21`, the AC50 entry was “inactive”. Consider `COc1ccc(/C(C#N)=C/c2c(-c3ccc(Cl)cc3)nc3c(C)cccn23)cc1`, for which the AC50 is 5010 nM (active).

On to `C1CCC(N=C(NC23CC4CC(CC(C4)C2)C3)N2CCOCC2)CC1`, for which the AC50 entry was “inactive”. Take `CS(=O)(=O)N(CC(=O)Nc1c(F)cccc1F)c1ccc(C23CC4CC(CC(C4)C2)C3)cc1`: the AC50 was 3980 nM (active). As for `CC(C)(C)NS(=O)(=O)c1ccc(NC(=O)NC2CCCCC2)cc1`, the concentration at half-maximal activity (AC50) is 20000 nM (active). Regarding `CCOc1ccc(-n2c(SCC(=O)Nc3ccc(OC)cc3OC)nc3c(c2=O)SCC3)cc1`, the AC50 was 4470 nM (active). Take `CCOc1[nH]n(-c2ccccc2)c(=O)c1C=Nc1ccc(Cl)cc1`: the AC50 result was “inactive”. On to `COc1ccc(C(O)c2nccn2Cc2ccccc2)cc1` (configuration not stated), for which the AC50 result is “inactive”. For `CC(C)(C)C(=O)Nc1nnc(SCC(=O)NCc2cccs2)s1`, the AC50 result was “inactive”.

As for `CC(=O)OCC1=C(C(=O)O)N2C(=O)[C@@H](NC(=O)CSc3ccncc3)[C@@H]2SC1`, the AC50 result is “inactive”. Take `Cc1noc(C)c1-c1ccc2ncnc(NC3CCNCC3)c2c1`: the activity, negative = inhibition is 14.5% [at 2.29 µM]. Still for that read-out and setting: for `O=C(O)c1cc2ccccc2c(S(=O)(=O)O)c1O` the value was 10.7% [at 11.4 µM].

Consider `CCOc1ccc(C2=[N+]([O-])C(C)(C)N(O)C2(C)C)cc1`, for which the AC50 result was “inactive”.

`Cc1n[nH]c(=O)[nH]c1=O`: the AC50 entry was “inactive”. In the case of `CN(C)c1ccc(-c2ccc3ncnc(NC4CC4)c3c2)cc1`, the activity, negative = inhibition was 4.64% [at 2.29 µM]. Consider `CN(C)CC/C=C1\c2ccccc2CSc2ccccc21`, for which the AC50 entry is “inactive”. As for `COc1ccccc1CCn1c(=O)c(-c2cccc(F)c2)nc2cncnc21`, the AC50 was 2510 nM (active). Regarding `CC(C)c1ccc(/C=N/NC(=O)CN(c2cccc(Cl)c2Cl)S(C)(=O)=O)cc1`, the AC50 was 8910 nM (active). Turning to `CN(C)CCN(Cc1cccs1)c1ccccn1`, the AC50 result was “inactive”. The same measure, in the same setting: the result for `O=C(Nc1ccc2c(c1)nc1n2CCN(C2CCCCC2)C1)NC1CCCCC1` reads 14100 nM (active); that for `CNNCc1ccc(C(=O)NC(C)C)cc1`, “inactive”; that for `Cc1nc2cnc(N3CCNCC3)nc2n(Cc2cccs2)c1=O`, “inactive”.

For `CCCCNC(=O)C(=O)c1ccccc1NC(C)=O`, the AC50 entry was “inactive”.

`O=C(Nc1ccc(F)cc1)c1ccc(-n2ccnc2)nc1`: the AC50 is 178 nM (active). As for `CCN(CC)C(=O)Cn1cc(/C=C(\C#N)C(=O)N2CCN(c3ccccc3)CC2)c2ccccc21`, the AC50 was 3550 nM (active). Take `CO[C@H]1COC(=O)CCC[C@H](C)[C@@H](OC)COC(=O)C/C=C\[C@@H]1C`: the activity, negative = inhibition was 14.4% [at 11.4 µM].

As for `N#Cc1c(-c2ccccc2)no[n+]1[O-]`, the AC50 result is “inactive”. In the case of `Nc1nc(SCc2ccc([N+](=O)[O-])cc2)c2ncn([C@@H]3O[C@@H](CO)[C@@H](O)[C@H]3O)c2n1`, the AC50 entry is “inactive”. Consider `C[C@@H]1C[C@H](OC(=O)[C@@H](O)c2ccccc2)CC(C)(C)N1C`, for which the AC50 entry is “inactive”. In the case of `CNC(=O)c1sc(-c2cccnc2)nc1C`, the AC50 result is “inactive”. Take `COc1cccc(C=NC=Nc2cccc(OC)c2)c1`: the AC50 result is “inactive”.

In the case of `CC(C)NC[C@H](O)c1ccc2ccccc2c1`, the AC50 entry is “inactive”. Same read-out and setting: for `O=C(O)Cc1sc(-c2ccc(Cl)cc2)nc1-c1ccccc1` the value was 2000 nM (active). Take `O=C(c1ccccc1)[C@H](Nc1ccc2ccccc2c1)c1ccccc1`: the activity, negative = inhibition is -6.81% [at 11.4 µM]. In the case of `O=C(c1ccncc1)N1CCC[C@@]2(CCN(Cc3ccccc3)C2)C1`, the AC50 entry was “inactive”. As to `CCOc1ccc(/C(O)=C2/C(=O)C(=O)N(CCOCCO)C2c2cccnc2)cc1` (configuration not stated), the AC50 result is “inactive”. With `CC(C)(Oc1ccc(Cl)cc1)C(=O)Nc1cccnc1`, the AC50 is 14100 nM (active). For the molecule `O=C1[C@H]2[C@H]3[C@H](O)[C@H](O)C/C(=N/OCc4ccccc4)[C@H]3CC[C@@H]2C(=O)N1Cc1ccc2c(c1)OCO2`, the activity, negative = inhibition was -16.6% [at 11.4 µM]. On to `NC1CCN(c2cccc(Cl)n2)CC1`, for which the AC50 result was “inactive”. As to `COc1ccc(/C(O)=C2/C(=O)C(=O)N(Cc3cccnc3)C2c2ccco2)cc1OC` (configuration not stated), the AC50 was 8910 nM (active). The same measure, in the same setting: for `COc1ncc2nc(-c3cn(C)c4ccccc34)c(=O)n(C)c2n1` the value was “inactive”. On to `O=c1c(-c2cc(F)cc(F)c2)nc2cnc(N3CCOCC3)nc2n1C[C@H]1CCCO1`, for which the AC50 result is “inactive”. As for `CC1(C)S[C@@H]2[C@H](NC(=O)[C@@H](N)c3ccccc3)C(=O)N2[C@H]1C(=O)O[C@H]1OC(=O)c2ccccc21`, the AC50 result is “inactive”. For the molecule `CCOC(=O)Cc1csc(NC(=O)c2sc3nc4ccc(CC)cc4cc3c2N)n1`, the AC50 was 447 nM (active). Same read-out and setting: for `Cc1cccc(-c2noc(-c3cc4ccccc4oc3=O)n2)c1` the value was “inactive”. For the molecule `C[N+]1(NCC[N@@+]2(C)CCc3ccccc3C2)CCCCC1`, the activity, negative = inhibition is 5.5% [at 11.4 µM]. As for `COc1cc(/C=C/C(=O)Nc2ccccc2C(F)(F)F)cc(OC)c1OC`, the AC50 result was “inactive”. As for `CNc1ncnc2ccc(-c3ccccc3C#N)cc12`, the activity, negative = inhibition is -10.6% [at 2.29 µM]. For the molecule `CN(Cc1ccco1)c1ncncc1-c1cccnc1`, the activity, negative = inhibition is 10.8% [at 2.29 µM]. `CN(C)C(=O)c1ccc(-c2nccc(-n3ccnc3)n2)cc1`: the activity, negative = inhibition was 17.2% [at 2.29 µM]. Regarding `COc1ccc2[nH]c(=O)c(NC(N)=S)nc2c1`, the AC50 entry is “inactive”.

For the molecule `Cc1cccc(C)c1NC(=O)/C(C#N)=C/c1cccs1`, the AC50 was 11200 nM (active). In the case of `CN(Cc1ccccc1)Cn1ccnc1`, the half-maximal activity concentration (AC50) is 2510 nM (active). With `NC(=O)N/N=C\c1ccc([N+](=O)[O-])o1`, the AC50 entry is “inactive”. On the same count and under the same terms, for `Cc1ccc(S(=O)(=O)/N=C2/NC(=O)/C(=C/c3cccnc3)S2)cc1` the value was 79.4 nM (active); for `Cc1cc(C)c2c(N=NN(C)C)[nH]nc2n1`, “inactive”. As for `COc1ccccc1CCn1c(=O)c(-c2cc(F)cc(F)c2)nc2cncnc21`, the AC50 was 1580 nM (active). As to `C=CCn1c(=O)c2c(nc(-c3ccc(S(=O)(=O)O)cc3)n2C)n(C)c1=O`, the AC50 entry is “inactive”.

For the molecule `BrC(c1cccc2ccccc12)c1cccc2ccccc12`, the AC50 is 3160 nM (active).
